# In the supplement of paper PMC8007513:
# Structures can show the parent of a compound that is named as a salt. ± gives the standard error. In all, about 1,300 compounds went through this assay and about 130 (10%) showed an effect of 50% or more. This excerpt belongs to a sample that is enriched for strong results.
# Test system: Trichoderma virens ATCC 9645
# Test: growth yield (OD600) with compound + IPBC relative to untreated control; higher = less growth inhibition
# Settings: compound concentration: 100 uM, IPBC concentration: 200 ng/ml
# In short: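 Trichoderma virens ATCC 9645 spores from 7-day potato dextrose agar plates were suspended in potato dextrose broth at 15,000 spores ml^−1. Aliquots of 100 μl with library compounds at 100 μM final, with or without a co-applied biocide at 200 ng ml^−1, were grown in 96-well plates at 30 °C. OD600 was read at 40 h and 72 h on a BioTek EL800. Growth is expressed relative to the control without either agent, as means of duplicate screens.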
structure (smiles),measurement,setting,value
Cc1ccccc1C(=O)Nc1ccc(C(=O)N2CCCC(O)c3cc(Cl)ccc32)c(C)c1 (centres undefined) [Tolvaptan] + CCCCNC(=O)OCC#CI [3-iodo-2-propynyl butylcarbamate (IPBC)],growth yield,40 h,107 ± 2.5%
same,growth yield,72 h,107.1 ± 0.94%
Cc1cc(O)c(C(=O)N[C@@H](C(=O)N[C@@H]2C(=O)N3C(C(=O)O)=C(CSc4nnnn4C)CS[C@H]23)c2ccc(O)cc2)cn1 [Cefpiramide] + CCCCNC(=O)OCC#CI [3-iodo-2-propynyl butylcarbamate (IPBC)],growth yield,40 h,89.4 ± 2.7%
same,growth yield,72 h,90.9 ± 1.4%
CCN(CC)CCOC(=O)C(Cc1cccc2ccccc12)CC1CCCO1 (centres undefined) [Nafronyl oxalate] + CCCCNC(=O)OCC#CI [3-iodo-2-propynyl butylcarbamate (IPBC)],growth yield,40 h,71.5 ± 1.3%
same,growth yield,72 h,87.36 ± 0.1%
CCN(CC)CC#CCOC(=O)C(O)(c1ccccc1)C1CCCCC1 (centres undefined) [Oxybutynin chloride] + CCCCNC(=O)OCC#CI [3-iodo-2-propynyl butylcarbamate (IPBC)],growth yield,40 h,74.18 ± 0.16%
same,growth yield,72 h,88.52 ± 0.63%
CNCCC=C1c2ccccc2CCc2ccccc21 [Nortriptyline hydrochloride] + CCCCNC(=O)OCC#CI [3-iodo-2-propynyl butylcarbamate (IPBC)],growth yield,40 h,70.5 ± 2.2%
same,growth yield,72 h,94.28 ± 0.73%
CCCCc1ccc2[nH]c(NC(=O)OC)nc2c1 [Parbendazole] + CCCCNC(=O)OCC#CI [3-iodo-2-propynyl butylcarbamate (IPBC)],growth yield,40 h,27 ± 4.1%
same,growth yield,72 h,80.2 ± 2.2%
COC(=O)Nc1nc2cc([S+]([O-])c3ccccc3)ccc2[nH]1 (centres undefined) [Oxfendazol] + CCCCNC(=O)OCC#CI [3-iodo-2-propynyl butylcarbamate (IPBC)],growth yield,40 h,93.4 ± 6.3%
same,growth yield,72 h,98.2 ± 4.2%
COC(=O)Nc1nc2cc(C(=O)c3ccc(F)cc3)ccc2[nH]1 [Flubendazol] + CCCCNC(=O)OCC#CI [3-iodo-2-propynyl butylcarbamate (IPBC)],growth yield,40 h,86.4 ± 5.4%
same,growth yield,72 h,91.1 ± 4.9%
CCC[C@H](N[C@@H](C)C(=O)N1[C@H](C(=O)O)C[C@@H]2CCCC[C@@H]21)C(=O)OCC [Perindopril] + CCCCNC(=O)OCC#CI [3-iodo-2-propynyl butylcarbamate (IPBC)],growth yield,40 h,98.8 ± 5.1%
same,growth yield,72 h,97.5 ± 3.1%
CC(C)CC(N(C)C)C1(c2ccc(Cl)cc2)CCC1 (centres undefined) [Sibutramine hydrochloride] + CCCCNC(=O)OCC#CI [3-iodo-2-propynyl butylcarbamate (IPBC)],growth yield,40 h,76.7 ± 0.79%
same,growth yield,72 h,90.82 ± 0.42%
Nc1c(Br)cc(Br)cc1CN[C@H]1CC[C@H](O)CC1 [Ambroxol hydrochloride] + CCCCNC(=O)OCC#CI [3-iodo-2-propynyl butylcarbamate (IPBC)],growth yield,40 h,73.2 ± 2.1%
same,growth yield,72 h,88.9 ± 2.5%
CCC1(c2ccccc2)NC(=O)N(C)C1=O (centres undefined) [Mephenytoin] + CCCCNC(=O)OCC#CI [3-iodo-2-propynyl butylcarbamate (IPBC)],growth yield,40 h,88.5 ± 2.4%
same,growth yield,72 h,100 ± 9.9%
CN(C)C/C=C(/c1ccc(Br)cc1)c1cccnc1 [Zimelidine dihydrochloride monohydrate] + CCCCNC(=O)OCC#CI [3-iodo-2-propynyl butylcarbamate (IPBC)],growth yield,40 h,77.8 ± 0.95%
same,growth yield,72 h,93.5 ± 2.1%
"O=C1c2cccc(O)c2C(=O)c2c(O)cccc21 [1,8-Dihydroxyanthraquinone] + CCCCNC(=O)OCC#CI [3-iodo-2-propynyl butylcarbamate (IPBC)]",growth yield,40 h,55.12 ± 0.16%
same,growth yield,72 h,77.2 ± 1.9%
NC[C@H]1CC[C@H](C(=O)O)CC1 [Tranexamic acid] + CCCCNC(=O)OCC#CI [3-iodo-2-propynyl butylcarbamate (IPBC)],growth yield,40 h,100 ± 3.8%
same,growth yield,72 h,104 ± 1.1%
N#Cc1cc(NC(=O)C(=O)O)c(Cl)c(NC(=O)C(=O)O)c1 [Lodoxamide] + CCCCNC(=O)OCC#CI [3-iodo-2-propynyl butylcarbamate (IPBC)],growth yield,40 h,114 ± 10%
same,growth yield,72 h,109 ± 12%
CCCOc1ccc2[nH]c(NC(=O)OC)nc2c1 [Oxibendazol] + CCCCNC(=O)OCC#CI [3-iodo-2-propynyl butylcarbamate (IPBC)],growth yield,40 h,44.6 ± 2.1%
same,growth yield,72 h,85 ± 4.8%
CCn1cc(C(=O)O)c(=O)c2ccc(C)nc21 [Nalidixic acid sodium salt] + CCCCNC(=O)OCC#CI [3-iodo-2-propynyl butylcarbamate (IPBC)],growth yield,40 h,49.2 ± 1.6%
same,growth yield,72 h,100 ± 2.1%
C[N+]1(C)CCC(OC(=O)C(O)(c2ccccc2)C2CCCC2)C1 (centres undefined) [Glycopyrrolate] + CCCCNC(=O)OCC#CI [3-iodo-2-propynyl butylcarbamate (IPBC)],growth yield,40 h,101 ± 14%
same,growth yield,72 h,98.7 ± 8.1%
CN(C)[C@@H]1C(O)=C(C(N)=O)C(=O)[C@@]2(O)C(O)=C3C(=O)c4c(O)ccc(Cl)c4[C@@H](O)[C@H]3C[C@@H]12 [Demeclocycline hydrochloride] + CCCCNC(=O)OCC#CI [3-iodo-2-propynyl butylcarbamate (IPBC)],growth yield,40 h,68.8 ± 2.4%
same,growth yield,72 h,76.1 ± 1.1%
CN(C)[C@@H]1C(O)=C(C(N)=O)C(=O)[C@@]2(O)C(O)=C3C(=O)c4c(O)cccc4[C@@](C)(O)[C@H]3C[C@@H]12 [Tetracycline hydrochloride] + CCCCNC(=O)OCC#CI [3-iodo-2-propynyl butylcarbamate (IPBC)],growth yield,40 h,99.3 ± 11%
same,growth yield,72 h,96.9 ± 6.3%
COC(=O)C1=C(C#N)NC(C)=C(C(=O)OC(C)C)C1c1cccc([N+](=O)[O-])c1 (centres undefined) [Nilvadipine] + CCCCNC(=O)OCC#CI [3-iodo-2-propynyl butylcarbamate (IPBC)],growth yield,40 h,107.2 ± 0.16%
same,growth yield,72 h,102 ± 2.5%
C=C[C@H]1CN2CC[C@H]1C[C@@H]2[C@@H](O)c1ccnc2ccc(OC)cc12 [Quinidine hydrochloride monohydrate] + CCCCNC(=O)OCC#CI [3-iodo-2-propynyl butylcarbamate (IPBC)],growth yield,40 h,77.7 ± 7.5%
same,growth yield,72 h,89.8 ± 6.3%
Cc1nc2n(c(=O)c1CCN1CCC(c3noc4cc(F)ccc34)CC1)CCCC2O (centres undefined) [Paliperidone] + CCCCNC(=O)OCC#CI [3-iodo-2-propynyl butylcarbamate (IPBC)],growth yield,40 h,82.28 ± 0.32%
same,growth yield,72 h,90.09 ± 0.32%
CCNC(=O)CCC/C=C\C[C@@H]1[C@@H](/C=C/[C@@H](O)CCc2ccccc2)[C@H](O)C[C@@H]1O [Bimatoprost] + CCCCNC(=O)OCC#CI [3-iodo-2-propynyl butylcarbamate (IPBC)],growth yield,40 h,94.5 ± 5.6%
same,growth yield,72 h,95.4 ± 4.2%
CO[C@H]1/C=C/O[C@@]2(C)Oc3c(C)c(O)c4c(O)c(c(/C=N/N5CCN(C6CCCC6)CC5)c(O)c4c3C2=O)NC(=O)/C(C)=C\C=C\[C@H](C)[C@H](O)[C@@H](C)[C@@H](O)[C@@H](C)[C@H](OC(C)=O)[C@@H]1C [Rifapentine] + CCCCNC(=O)OCC#CI [3-iodo-2-propynyl butylcarbamate (IPBC)],growth yield,40 h,90.2 ± 0.95%
same,growth yield,72 h,94.5 ± 2.6%
O=C(c1ccc(F)cc1)C1CCN(CCn2c(=O)[nH]c3ccccc3c2=O)CC1 [Ketanserin tartrate hydrate] + CCCCNC(=O)OCC#CI [3-iodo-2-propynyl butylcarbamate (IPBC)],growth yield,40 h,98.5 ± 8.3%
same,growth yield,72 h,101 ± 3.2%
C=C(NC(=O)C(=C)NC(=O)c1csc(C2=N[C@@H]3c4csc(n4)[C@H]4NC(=O)c5csc(n5)[C@H]([C@](C)(O)[C@@H](C)O)NC(=O)[C@H]5CSC(=N5)/C(=C/C)NC(=O)[C@H]([C@@H](C)O)NC(=O)c5csc(n5)[C@]3(CC2)NC(=O)[C@H](C)NC(=O)C(=C)NC(=O)[C@H](C)NC(=O)[C@H]([C@@H](C)CC)N[C@@H]2C=Cc3c([C@H](C)O)cc(nc3[C@H]2O)C(=O)O[C@@H]4C)n1)C(N)=O [Thiostrepton] + CCCCNC(=O)OCC#CI [3-iodo-2-propynyl butylcarbamate (IPBC)],growth yield,40 h,101 ± 2.5%
same,growth yield,72 h,100 ± 1.6%
O=C1c2c(O)ccc(O)c2C(=O)c2c(NCCNCCO)ccc(NCCNCCO)c21 [Mitoxantrone dihydrochloride] + CCCCNC(=O)OCC#CI [3-iodo-2-propynyl butylcarbamate (IPBC)],growth yield,40 h,1.27 ± 1.3%
same,growth yield,72 h,0%
Cc1ncc(CO)c(CO)c1O [Pyridoxine hydrochloride] + CCCCNC(=O)OCC#CI [3-iodo-2-propynyl butylcarbamate (IPBC)],growth yield,40 h,79.58 ± 0.79%
same,growth yield,72 h,85.7 ± 2.2%
CCn1cc(C(=O)O)c(=O)c2cnc(N3CCNCC3)nc21 [Pipemidic acid] + CCCCNC(=O)OCC#CI [3-iodo-2-propynyl butylcarbamate (IPBC)],growth yield,40 h,85.1 ± 3.2%
same,growth yield,72 h,90.1 ± 3%
COC(=O)Nc1nc2cc(C(=O)c3ccccc3)ccc2[nH]1 [Mebendazole] + CCCCNC(=O)OCC#CI [3-iodo-2-propynyl butylcarbamate (IPBC)],growth yield,40 h,68 ± 1.9%
same,growth yield,72 h,89.36 ± 0.63%
O=C1c2c(O)cccc2Cc2cccc(O)c21 [Anthralin] + CCCCNC(=O)OCC#CI [3-iodo-2-propynyl butylcarbamate (IPBC)],growth yield,40 h,71.8 ± 3.8%
same,growth yield,72 h,82.4 ± 1.3%
CCOC(=O)OC(C)OC(=O)[C@@H]1N2C(=O)[C@@H](NC(=O)[C@H](N)c3ccccc3)[C@H]2SC1(C)C (some centres undefined) [Bacampicillin hydrochloride] + CCCCNC(=O)OCC#CI [3-iodo-2-propynyl butylcarbamate (IPBC)],growth yield,40 h,89.1 ± 7.5%
same,growth yield,72 h,92.3 ± 3.8%
CN1CCCC(CC2c3ccccc3Sc3ccccc32)C1 (centres undefined) [Metixene hydrochloride] + CCCCNC(=O)OCC#CI [3-iodo-2-propynyl butylcarbamate (IPBC)],growth yield,40 h,48.9 ± 2.2%
same,growth yield,72 h,85.3 ± 2%
CCCSc1ccc2[nH]c(NC(=O)OC)nc2c1 [Albendazole] + CCCCNC(=O)OCC#CI [3-iodo-2-propynyl butylcarbamate (IPBC)],growth yield,40 h,87.7 ± 8.9%
same,growth yield,72 h,99.7 ± 2.8%
CCn1cc(C(=O)O)c(=O)c2cnc(N3CCCC3)nc21 [Piromidic acid] + CCCCNC(=O)OCC#CI [3-iodo-2-propynyl butylcarbamate (IPBC)],growth yield,40 h,99.9 ± 14%
same,growth yield,72 h,99.5 ± 5.3%
